Results as given in PubChem BioAssay AID1159580 (chemical genetic matrix, 2015).
Hit rate of the full screen: of about 5,500 compounds, about 2,000 (36%) were called active. Another 18% or so got no clear call; they are omitted. Rule as the data show it: active = normalized growth mostly below about 0.91 (no sharp cut-off); inconclusive = no clear call, values can overlap the other calls; inactive = mostly above about 0.92. This is one part of the list.

Test: chemical genetic growth profiling, strain panel (AID 1159580);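 also: tested at 20 µM; growth read once vehicle control cultures reached saturation at 30 °C; 1 = growth at the plate median or of vehicle wells; lower values mean less growth of the strain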
Details: S. cerevisiae deletion strains, growth OD

Measured: normalized growth

Cc1cc(=O)c2c(o1)-c1c(cc(O)c(O)c1C(=O)O)OC2
inactive: locus YBR021W, strain FUR4, stronger effect = lower value 0.96 | locus YBR229C, strain ROT2, stronger effect = lower value 0.996 | locus YCL029C, strain bik1, stronger effect = lower value 1.03 | locus YDL035C, strain GPR1, stronger effect = lower value 1 | locus YDL074C, strain BRE1, stronger effect = lower value 0.984 | locus YDL101C, strain DUN1, stronger effect = lower value 1 | locus YDL134C, strain PPH21, stronger effect = lower value 1 | locus YDL185W, strain tfp1, stronger effect = lower value 1.01 | locus YDL192W, strain arf1, stronger effect = lower value 1.01 | locus YDR101C, strain arx1, stronger effect = lower value 1.01 | locus YDR150W, strain NUM1, stronger effect = lower value 0.97 | locus YDR162C, strain NBP2, stronger effect = lower value 0.987 | locus YDR318W, strain mcm21, stronger effect = lower value 1.01 | locus YDR388W, stronger effect = lower value 1.01 | locus YDR502C, strain sam2, stronger effect = lower value 1.03 | locus YEL061C, strain CIN8, stronger effect = lower value 1 | locus YER110C, stronger effect = lower value 1.03 | locus YER155C, strain BEM2, stronger effect = lower value 1.01 | locus YER167W, strain BCK2, stronger effect = lower value 1.02 | locus YGL078C, strain dbp3, stronger effect = lower value 1.02 | locus YGL086W, strain mad1, stronger effect = lower value 1.02 | locus YGL248W, strain PDE1, stronger effect = lower value 0.996 | locus YGR078C, strain PAC10, stronger effect = lower value 0.991 | locus YGR135W, strain pre9, stronger effect = lower value 1.02 | locus YGR252W, strain gcn5, stronger effect = lower value 0.997 | locus YHR030C, strain SLT2, stronger effect = lower value 1.01 | locus YHR079C, strain IRE1 (second series), stronger effect = lower value 1.01 | locus YHR094C, strain hxt1, stronger effect = lower value 1.02 | locus YHR129C, strain ARP1, stronger effect = lower value 1.01 | locus YHR200W, strain rpn10, stronger effect = lower value 1.03 | locus YIL066C, strain RNR3, stronger effect = lower value 0.99 | locus YIL073C, strain SPO22, stronger effect = lower value 1.05 | locus YIL125W, strain kgd1, stronger effect = lower value 1.03 | locus YIR030C, strain dcg1, stronger effect = lower value 1.02 | locus YJL095W, strain BCK1, stronger effect = lower value 0.998 | locus YJL134W, strain LCB3, stronger effect = lower value 1.01 | locus YJL168C, strain set2, stronger effect = lower value 1.02 | locus YJL187C, strain SWE1 (second series), stronger effect = lower value 1.02 | locus YJR043C, strain POL32, stronger effect = lower value 0.997 | locus YKL009W, strain mrt4, stronger effect = lower value 1.03 | locus YKL068W, stronger effect = lower value 1.01 | locus YKL085W, strain MDH1 (second series), stronger effect = lower value 1.01 | locus YKL085W, strain MDH1, stronger effect = lower value 1.01 | locus YKR001C, strain vps1, stronger effect = lower value 1.02 | locus YLR039C, strain RIC1, stronger effect = lower value 0.973 | locus YLR058C, strain SHM2, stronger effect = lower value 1.01 | locus YLR102C, strain apc9, stronger effect = lower value 1.01 | locus YLR262C, strain YPT6, stronger effect = lower value 1.02 | locus YLR268W, strain sec22, stronger effect = lower value 1.02 | locus YLR330W, strain CHS5, stronger effect = lower value 0.991 | locus YLR342W, strain FKS1 (second series), stronger effect = lower value 0.966 | locus YLR371W, strain rom2, stronger effect = lower value 1.03 | locus YLR418C, strain cdc73, stronger effect = lower value 1.05 | locus YML016C, strain PPZ1, stronger effect = lower value 0.998 | locus YML032C, strain rad52, stronger effect = lower value 1.01 | locus YML124C, strain tub3, stronger effect = lower value 1.01 | locus YMR078C, strain ctf18, stronger effect = lower value 1.02 | locus YMR223W, strain ubp8, stronger effect = lower value 1.01 | locus YMR263W, strain SAP30, stronger effect = lower value 1 | locus YMR307W, strain GAS1, stronger effect = lower value 0.935 | locus YNL067W, strain RPL9B, stronger effect = lower value 0.987 | locus YNL153C, strain GIM3, stronger effect = lower value 1 | locus YNL233W, strain BNI4, stronger effect = lower value 1.02 | locus YNL250W, strain rad50, stronger effect = lower value 1.03 | locus YNL271C, strain bni1, stronger effect = lower value 1.02 | locus YNL298W, strain CLA4, stronger effect = lower value 1.03 | locus YNL307C, strain MCK1, stronger effect = lower value 1.02 | locus YNR052C, strain pop2, stronger effect = lower value 1.02 | locus YOL006C, strain TOP1, stronger effect = lower value 0.969 | locus YOL012C, strain htz1 0.545 | locus YOL147C, strain pex11, stronger effect = lower value 1.02 | locus YOR061W, strain CKA2, stronger effect = lower value 1.01 | locus YOR069W, strain VPS5, stronger effect = lower value 1 | locus YOR136W, strain idh2, stronger effect = lower value 1.03 | locus YOR144C, strain elg1, stronger effect = lower value 1.01 | locus YOR184W, strain ser1, stronger effect = lower value 1.03 | locus YOR316C, strain cot1, stronger effect = lower value 1.01 | locus YPL055C, strain LGE1, stronger effect = lower value 1.01 | locus YPR119W, strain clb2, stronger effect = lower value 1.01 | locus YPR141C, strain kar3, stronger effect = lower value 1.02 | locus YPR163C, strain tif3, stronger effect = lower value 1.01 | locus YPR167C, strain met16, stronger effect = lower value 1.03 | strain wtn01, stronger effect = lower value 1.02
